MBNL1 CUG block: qHTS Assay for Inhibitors of MBNL1-poly(CUG) RNA binding. Muscleblind-like protein 1 (Homo sapiens), Q9NR56. TR-FRET MBNL1-His/biotin-(CUG)12 binding, 665/545 ratio. Potency, µM (series often up to 57.5 µM), inactives show top-dose activity change, negative = inhibition, most hits filed as inhibitors. 280,000 compounds, 0.036% hits. AID 2675, 2010; active = well fitted inhibition curve with a large enough effect in the signal ratio, with a control signal flat, not every such curve was filed as active; inconclusive = small, poorly fitted or top-dose-only effect, or effect the other way, or a change in a side signal; inactive = no such curve, though single readings can be large or run the other way; the % refers to the signal ratio; also: potency is read from the fitted curve at half-maximal effect; % is scaled to controls: 0 for no effect and ±100 for the full control effect
Target sequence (Q9NR56 whole entry, looked up): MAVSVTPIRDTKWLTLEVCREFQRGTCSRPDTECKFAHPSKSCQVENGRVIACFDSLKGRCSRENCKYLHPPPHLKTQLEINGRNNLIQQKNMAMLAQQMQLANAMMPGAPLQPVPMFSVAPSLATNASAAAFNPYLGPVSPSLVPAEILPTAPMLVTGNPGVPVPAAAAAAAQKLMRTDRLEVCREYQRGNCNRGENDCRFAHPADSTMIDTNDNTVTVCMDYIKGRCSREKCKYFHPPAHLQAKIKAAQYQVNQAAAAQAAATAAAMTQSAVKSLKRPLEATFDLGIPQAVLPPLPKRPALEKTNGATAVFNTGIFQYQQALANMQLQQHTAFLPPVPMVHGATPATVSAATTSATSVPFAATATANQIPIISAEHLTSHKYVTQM
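Compound titration spanned 92 nM–58 uM against the MBNL1-His/biotin-(CUG)12 complex. After 60 min at room temperature with 5 nM streptavidin-XL665 and 0.055 ng/ul terbium anti-His, ratiometric 665/545 nm emission (Ex 340 nm) normalized to controls.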
uPA surface inh: qHTS for Inhibitors of Cell Surface uPA Generation; Potency, µM (top dose mostly 38.3 µM), without a hit: at the highest dose activity change, negative = inhibition, actives largely listed as inhibitors; AID 540303, 2011; cell surface uPA generation assay, qHTS; 330,000 compounds, 0.31% hits; active = well fitted inhibition curve with a large enough effect; inconclusive = small, poorly fitted or top-dose-only effect; inactive = no such curve, though single readings can be large or run the other way; tested in mouse RAW 264.7 cells; also: potency is read from the fitted curve at half-maximal effect; % is scaled to controls: 0 for no effect and ±100 for the full control effect; nearly all actives have a fitted effect of over 55% in size
pAkt inh: HTS Assay for Inhibitors of Akt Phophorylation: Primary Screen; AID 651550, 2012; activity change, % for hits at 50 µM; Neuro2A IGF-stimulated pAkt S473 HTRF, 20 min; hits give low values; 360,000 compounds, 0.32% hits; in the data active = activity change below about -80%; inconclusive = mostly about -51% to -80%; also: % is scaled to controls: 0 for no effect and ±100 for the full control effect
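Single-point screen (50 µM final compound) in Neuro2A cells stimulated 20 min with 6 nM IGF at 37 deg C. After lysis, Ser473-phosphorylated Akt read by HTRF (ex 330 nm, em 615/665 nm) as the 665/615 ratio.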
Epigenetic derep: Quantitative High-Throughput Screen for Regulators of Epigenetic Control | murine LDR cells, GFP reporter derepression, 30 h | Potency, µM (top dose mostly 53.9 µM), for the others: top-dose GFP activation, hits mostly activators | 280,000 compounds, 0.2% hits | AID 1865, 2009; also: potency is read from the fitted curve at half-maximal effect; % of control where 0% means no effect; nearly all actives have a fitted effect of over 60% in size
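Derepression of a silenced CMV-GFP reporter in murine LDR cells is scored by enumerating GFP-positive cells with a laser-scanning microplate cytometer after 30 hours of treatment at 37 C.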
Mm-Cpn inhibitor: Inhibitors of TCP-1 ring complex (TRiC) of Methanococcus maripaludis (MmCpn): qHTS; purified Mm-Cpn ATPase, ADP Transcreener TR-FRET; Potency, µM (doses to about 76.9 µM), for the others: at the top dose activity, negative = inhibition, most hits filed as inhibitors; 330,000 compounds, 0.031% hits; AID 504842, 2011; Chaperonin Mm-Cpn (Methanococcus maripaludis); also: potency is read from the fitted curve at half-maximal effect; % is scaled to controls: 0 for no effect and ±100 for the full control effect; nearly all actives have a fitted effect of over 80% in size
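TR-FRET (320 nm excitation; 590 and 665 nm emission) reports ADP made from 10 uM ATP by 25 nM enzyme; compounds were preincubated 10 min, reaction run 30 min, both at 37°C.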
CCT chaperon mod: High-Throughput Screening for Modulators of Cytosolic Chaperonin Activity; activity change, % (test concentration not listed), hits read low; purified chaperonin ATPase assay, HTRF ADP detection, 30 min; AID 651819, 2012; 360,000 compounds, 0.3% hits; in the data active = activity change below about -30%; also: % is scaled to controls: 0 for no effect and ±100 for the full control effect
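First, chaperonin was dispensed at 40 nM or 20 nM final depending on batch activity. Next, compounds were pinned at 76 uM and ATP added at 10 uM. After 30 min at 37 °C, ADP detection reagents ran 30 min at ambient temperature.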
* marks the source's active call; other numbers are inactive results; i = inactive; ? = inconclusive; · = no result given; [ ] = dose if it differs, or a comment. Rows were chosen to be rich in hits. Some 0.97% of all compounds tested hit in one or more screens of this group. Unless noted, calls follow the shape of the dose curve; as a rule, active = well fitted curve in the direction sought with a large enough effect; inconclusive = small, poorly fitted or top-dose-only effect, or another doubt; inactive = no such curve, though single readings can be large; an effect the other way counts as inactive or inconclusive.

SMILES	MBNL1 CUG block	uPA surface inh	pAkt inh	Epigenetic derep	Mm-Cpn inhibitor	CCT chaperon mod
COc1ccc(-c2nc(Cn3c(SCc4ccc(C)cc4)nc4ccncc43)c(C)o2)cc1OC	-10%	8.9µM*	i	11%	-24%	-1
CCCCC1CCC(C(=O)NC2CCS(=O)(=O)C2)CC1 (stereo not given)	-2%	-6%	i	0%	1%	-46*
Cc1ccc(-c2cc(=O)c3cc(C)ccc3[nH]2)cc1	86%	1.1µM*	i	1%[96.6 µM]	-1%	0
O=C1N/C(=C/c2ccc(N3CCOCC3)o2)C(=O)N1c1cccc(Cl)c1	15%	4µM*	i	?	2%	0
O=C(Cn1ncc(Cl)c(Cl)c1=O)NC1CCCCC1	·	10µM*	i	·	-2%	-1
CCOc1ccccc1NC(=O)c1nc(S(=O)(=O)Cc2ccccc2)ncc1Cl	2%	3.2µM*	i	·	-2%	-2
NC(=O)C1CCN(c2nc(-c3ccccc3[N+](=O)[O-])cs2)CC1	·	·	·	·	-2%	·
Cc1ccc(S(=O)(=O)Nc2ccc(O)c(C(=O)O)c2)c(C)c1	·	·	·	-3%	·	·
COc1cc(-c2noc(C)c2C#Cc2ccsc2)cc(OC)c1OC	-3%	2µM*	i	·	1%	-2
COc1ccccc1NS(=O)(=O)c1cc(C(=O)NC2CC(C)(C)NC(C)(C)C2)ccc1Cl	·	3%	i	·	·	3
CCCOC(=O)c1ccc(NC(=O)C2CCCO2)cc1 (stereo not given)	-3%	0%	-119%*	0%	-1%	0
Cc1cccc(OCCNc2cc(N3CCN(CCO)CC3)ccc2[N+](=O)[O-])c1	?	5%	i	-1%	-3%	2
COc1cc2c(cc1OC)CN(C(=O)c1ccc([N+](=O)[O-])o1)CC2	?	-2%	i	1%	0%	-5
CCOC(=O)c1ccccc1NC(=O)c1cncc(Br)c1	?	-1%	i	-1%	-18%	-37*
Cn1c(SCC(=O)N2CCN(c3ccccc3)CC2)nnc1-c1c[nH]c2ccccc12	-7%	-10%	i	0%	0%	1
COc1cccc(Cn2c(=O)cc(C)c3c(C)nn(-c4ccc(C)cc4)c32)c1	·	·	·	7%	·	·
COc1ccc(OC)c2c(N3CC(C)OC(C)C3)cc(C(F)(F)F)nc12 (stereo not given)	4%	0%	-114%*	0%	-1%	-2
c1ccc2c(CCNc3ncnc4nc[nH]c34)c[nH]c2c1	-2%	2.8µM*	i	-1%	0%	0
Cc1ccc(NC(=O)c2ccc3c(c2)N(CC(=O)N2CCCCC2)C(=O)C(C)(C)O3)cc1	-2%	-1%	-121%*	-1%	-1%	0
Cn1c(=O)c(=O)n(C)c2cc(N3CCCC3)c(NS(=O)(=O)c3ccc(Cl)cc3)cc21	16%	-9%	i	·	2%	-1
Cc1ccc(S(=O)(=O)N2CCOCC2)cc1C(=O)Nc1cccc(C(=O)NC2CC2)c1	·	1%	i	·	1%	-3
O=C1CC(c2cccc(Cl)c2)Cc2nc(N3CCN(c4ccccc4)CC3)ncc21 (stereo not given)	4%	8%	-97%*	-3%	-5%	1
CCCn1c(N)c(N(CCOC)C(=O)c2cc3ccccc3cc2OC)c(=O)[nH]c1=O	·	7%	i	·	0%	0
O=C1C=CC[C@H](/C=C/C[C@@H](O)C[C@H](O)CCc2ccccc2)O1	·	10µM*	i	·	·	0
CCCCSCCCNC(=O)c1ccc(CS(=O)(=O)c2ccc(OC)cc2)o1	1%	5%	i	·	3%	-29
O=C(O)c1cc(S(=O)(=O)Nc2cccc(F)c2)ccc1Cl	·	·	·	2%	·	·

Source: PubChem (National Center for Advancing Translational Sciences (NCATS))
